PubChem BioAssay AID1159580 (chemical genetic matrix, 2015)
Values joined by “and” are separate entries in the source; they are usually repeats but may differ in a detail not shown here. Equal entries are not always repeated. The campaign covered roughly 5,500 compounds. About 2,000 (36%) were called active. Another 18% or so got no clear call; they are omitted. Rule as the data show it: active = normalized growth mostly below about 0.91 (no sharp cut-off); inconclusive = no clear call, values can overlap the other calls; inactive = mostly above about 0.92. This is one part of the list.

Assay: chemical genetic growth profiling, strain panel (AID 1159580);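 also: tested at 20 µM; growth read once vehicle control cultures reached saturation at 30 °C; 1 = growth at the plate median or of vehicle wells; lower values mean less growth of the strain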
Conditions: S. cerevisiae deletion strains, growth OD

Measured: normalized growth

CCCc1nn(C)c2c(=O)[nH]c(-c3cc(S(=O)(=O)N4CCN(C)CC4)ccc3OCC)nc12
inactive: locus YAL013W, strain DEP1, active compounds read low 1.02 | locus YAL021C, strain ccr4, active compounds read low 0.991 | locus YAL026C, strain drs2, active compounds read low 0.988 | locus YAL030W, strain snc1, active compounds read low 0.997 | locus YBL061C, strain skt5, active compounds read low 0.989 | locus YBR009C, strain hhf1, active compounds read low 1 | locus YBR021W, strain FUR4, active compounds read low 1.05 | locus YBR023C, strain chs3, active compounds read low 0.988 | locus YBR171W, strain sec66, active compounds read low 0.99 | locus YBR229C, strain ROT2, active compounds read low 1.02 | locus YBR231C, strain swc5, active compounds read low 0.988 | locus YBR279W, strain paf1, active compounds read low 0.985 | locus YCL011C, strain gbp2, active compounds read low 0.987 | locus YCL016C, strain dcc1, active compounds read low 0.994 | locus YCL029C, strain bik1, active compounds read low 0.993 | locus YCL061C, strain MRC1, active compounds read low 0.981 | locus YCL069W, strain vba3, active compounds read low 0.992 | locus YCR088W, strain abp1, active compounds read low 0.983 | locus YDL005C, strain med2, active compounds read low 0.987 | locus YDL035C, strain GPR1, active compounds read low 1.03 | locus YDL040C, strain nat1, active compounds read low 0.991 | locus YDL074C, strain BRE1, active compounds read low 1.07 | locus YDL101C, strain DUN1, active compounds read low 1.02 | locus YDL134C, strain PPH21, active compounds read low 1.03 | locus YDL185W, strain tfp1, active compounds read low 1 | locus YDL192W, strain arf1, active compounds read low 0.989 | locus YDR001C, strain nth1, active compounds read low 0.989 | locus YDR069C, strain doa4, active compounds read low 0.991 | locus YDR101C, strain arx1, active compounds read low 0.991 | locus YDR137W, strain rgp1, active compounds read low 0.986 | locus YDR150W, strain NUM1, active compounds read low 1.02 | locus YDR159W, strain sac3, active compounds read low 1 | locus YDR162C, strain NBP2, active compounds read low 1.01 | locus YDR195W, strain ref2 0.978 | locus YDR297W, strain sur2, active compounds read low 0.991 | locus YDR318W, strain mcm21, active compounds read low 1 | locus YDR334W, strain swr1, active compounds read low 0.989 | locus YDR335W, strain msn5, active compounds read low 0.993 | locus YDR388W, active compounds read low 0.962 | locus YDR392W, strain spt3, active compounds read low 0.989 | locus YDR502C, strain sam2, active compounds read low 0.99 | locus YEL003W, strain gim4, active compounds read low 0.995 | locus YEL037C, strain rad23, active compounds read low 0.992 | locus YEL061C, strain CIN8 (second series), active compounds read low 0.988 | locus YEL061C, strain CIN8, active compounds read low 1.02 | locus YER015W, strain faa2, active compounds read low 0.994 | locus YER016W, strain bim1, active compounds read low 0.988 | locus YER110C, active compounds read low 0.974 | locus YER111C, strain swi4, active compounds read low 0.989 | locus YER155C, strain BEM2 (second series), active compounds read low 0.987 | locus YER155C, strain BEM2, active compounds read low 1.01 | locus YER167W, strain BCK2, active compounds read low 1.03 | locus YFR010W, strain ubp6, active compounds read low 0.98 | locus YGL078C, strain dbp3, active compounds read low 0.985 | locus YGL086W, strain mad1, active compounds read low 0.992 | locus YGL167C, strain pmr1, active compounds read low 1 | locus YGL173C, strain kem1, active compounds read low 0.983 | locus YGL227W, strain vid30, active compounds read low 0.988 | locus YGL240W, strain doc1, active compounds read low 1 | locus YGL248W, strain PDE1, active compounds read low 1.02 | locus YGL253W, strain hxk2, active compounds read low 0.995 | locus YGR078C, strain PAC10, active compounds read low 1.04 | locus YGR135W, strain pre9, active compounds read low 0.995 | locus YGR229C, strain SMI1, active compounds read low 1.03 | locus YGR252W, strain gcn5, active compounds read low 0.953 | locus YHR013C, strain ard1, active compounds read low 0.956 | locus YHR027C, strain rpn1, active compounds read low 0.992 | locus YHR030C, strain SLT2, active compounds read low 1.02 and 1.03 | locus YHR079C, strain IRE1 (second series), active compounds read low 0.991 | locus YHR079C, strain IRE1, active compounds read low 1.05 | locus YHR094C, strain hxt1, active compounds read low 0.995 | locus YHR129C, strain ARP1, active compounds read low 1.02 | locus YHR142W, strain chs7, active compounds read low 0.99 | locus YHR200W, strain rpn10, active compounds read low 1 | locus YIL066C, strain RNR3, active compounds read low 1.03 | locus YIL073C, strain SPO22, active compounds read low 1.06 | locus YIL125W, strain kgd1, active compounds read low 0.994 | locus YIR030C, strain dcg1, active compounds read low 0.997 | locus YJL092W, strain hpr5, active compounds read low 0.99 | locus YJL095W, strain BCK1 (second series), active compounds read low 0.986 | locus YJL095W, strain BCK1, active compounds read low 1.04 and 1.01 | locus YJL115W, strain asf1, active compounds read low 0.993 | locus YJL129C, strain trk1, active compounds read low 0.995 | locus YJL134W, strain LCB3, active compounds read low 1.01 | locus YJL154C, strain vps35, active compounds read low 0.988 | locus YJL164C, strain tpk1, active compounds read low 0.999 | locus YJL166W, strain qcr8, active compounds read low 0.991 | locus YJL168C, strain set2, active compounds read low 0.995 | locus YJL187C, strain SWE1 (second series), active compounds read low 1.02 | locus YJL187C, strain SWE1, active compounds read low 0.991 | locus YJR043C, strain POL32, active compounds read low 1.04 | locus YJR066W, strain TOR1, active compounds read low 0.981
